# Screening data: PubChem, several laboratories
# PrPC surface inh = inhibitors of human cell surface prion protein PrPC | P04156 | TR-FRET read-out | inhibition, % at 13.8 µM | 370,000 compounds, 0.43% hits | AID 720596; in the data active = inhibition above about 24%; also: 0% = median of the test wells and 100% = reference compound wells
# SSB-PriA inh = inhibitors of Klebsiella pneumoniae PriA binding to SSB C-terminal tail; AlphaScreen SSBct-PriA binding, biotinylated peptide; inhibition, % at 33 µM; 430,000 compounds, 0.6% hits; AID 1272365; in the data active = inhibition mostly above about 37%, no sharp cut-off; inactive = mostly below about 20%;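 also: plate controls were negative control peptide for no effect and reference peptide for full effect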
# PfHsp40 yeast = restores yeast growth despite PfHsp40 toxicity; 340,000 compounds, 0.68% hits; growth rescue, % at 12.5 µM; S. cerevisiae expressing PfHsp40, growth rescue, ATP luminescence; in the data active = growth rescue above about 28%, passing the limit was not always enough; inconclusive = no clear call, values can overlap the other calls;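 also: yeast W303a lacking pdr1 and pdr3 grown in galactose medium; growth measured after three days at 30 °C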
# MazEF act = activators of E. coli MazEF toxin-antitoxin RNase. P0AE70. FAM/BHQ RNA-DNA oligo cleavage fluorescence, 5 h. activation, % at 20 µM. 350,000 compounds, 0.32% hits; in the data active = activation above about 50%
# Target sequence (P0AE70 whole entry, looked up): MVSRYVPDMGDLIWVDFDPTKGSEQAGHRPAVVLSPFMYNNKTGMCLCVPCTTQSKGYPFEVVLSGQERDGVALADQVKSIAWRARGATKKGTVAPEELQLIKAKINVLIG
# PrP 5UTR inh = inhibition of PrP 5' UTR reporter expression; cell-based PrP 5' UTR mRNA reporter, plate reader; inhibition, % (no concentration beside the values); 340,000 compounds, 0.35% hits; AID 488862; in the data active = inhibition above about 52%; also: 0 = median of the neutral control wells
# Active calls of the source: *; ? = inconclusive; · = no result given. Compounds with a hit are over-represented: about 1.8% of the library has one in this group of screens.
SMILES,PrPC surface inh,SSB-PriA inh,PfHsp40 yeast,MazEF act,PrP 5UTR inh
COc1ccc2nc(Nc3nc4ccc5nc(C)sc5c4s3)sc2c1,·,-1,·,·,·
O=S(=O)(NCC1CCN(Cc2ccco2)CC1)c1ccc2c(c1)OCCO2,·,-15,·,·,·
Cc1ccc(S(=O)(=O)N(CCCO)CC(O)CON=C2c3ccccc3-c3ccccc32)cc1 (stereo not given),6,4,29*,-15,-20
N#Cc1nc(-c2ccc(Cl)cc2)oc1N1CCCCC1,-4,65*,1,-2,-2
CN1CCC(NC(=O)Nc2ccc(Br)cc2)CC1,9,-8,-1,1,-37
Nc1nc(N)nc(-c2cc(O)ccc2O)n1,-2,-5,-2,-6,6
CS(=O)(=O)N1CCCC(C(=O)Nc2ccc(Br)cc2F)C1 (stereo not given),4,-7,-1,-6,-10
CCOCCCNCc1ccc(Cl)cc1,-1,7,-1,2,-5
Cc1oc2ccc(OC(=O)N(C)C)cc2c1C(=O)OC(C)C,-6,-27,160*,2,-7
CCc1ccc2c(c1)C(C)(C)C1(/C=C/c3ccco3)NC(=O)CCN21 (stereo not given),·,50*,·,·,·
Cc1ccc(SCCC(=O)Nc2ccc3sccc3c2)cc1,·,-14,·,·,·
O=C(CSc1nccn1-c1ccc(F)cc1)Nc1ccc(Br)cc1,·,60*,·,·,·
COc1cccc(OC)c1CNC(=O)CCSCc1ccccc1F,6,2,0,3,24
CC(CC(=O)NCc1ccc(Cl)cc1)=NNC(=O)Cc1ccccc1,·,-1,·,·,·
Cc1ccc(C2C3=C(CC(C)(C)CC3=O)NC3=C2C(=O)c2ccccc23)cc1 (stereo not given),-24,51*,1,10,8
COc1cc(C=NNc2ccc(S(=O)(=O)Nc3ccccc3C(=O)O)cc2[N+](=O)[O-])ccc1O,-16,49*,10,3,-10
CC(=CC(=O)c1ccccc1)Nc1ccc2c(c1)OCO2,·,41*,·,·,·
CC1CCCCC1NC(=O)COC(=O)c1ccc2ncsc2c1 (stereo not given),5,3,0,9,-20
Cc1cc(C(=O)N(Cc2ccco2)c2nc3ccc(Cl)cc3s2)on1,·,-6,·,·,·
Cc1ccc(C(=O)NCCNC(=O)c2ccccn2)cc1,8,-8,1,2,-16
CCN(c1cccc(C)c1)C(C(=O)Nc1ccc(OC)cc1)c1cc2c(cc1[N+](=O)[O-])OCO2 (stereo not given),6,40*,-1,7,-15
CS(=O)(=O)c1ccc(C(=O)N(CCCn2ccnc2)c2nc3ccccc3s2)cc1,·,-1,·,·,·
Cc1sc2ncnc(SCC(=O)N3CCCCC3)c2c1C,7,-12,0,6,-19
C=CCc1c(C)c(C#N)c2[nH]c3ccccc3n2c1=O,·,5,·,·,·
O=C(NCc1cccnc1)c1ccc2nccnc2c1,·,6,·,·,·
SMILES,PrPC surface inh,SSB-PriA inh,PfHsp40 yeast,MazEF act,PrP 5UTR inh
Cc1ccccc1NC(=O)N1CCCC(c2nc(-c3ccc(C(C)C)cc3)no2)C1 (stereo not given),-5,-18,1,-4,-34
Cc1[nH]c2ccccc2c1C(=O)/C=C/c1ccccc1Cl,7,2,3,51*,-71
CCOc1ccccc1N1CC(C(=O)Nc2ccccn2)CC1=O (stereo not given),·,5,·,·,·
Cc1ccc(C(=O)OCC(=O)N(C)c2ccccc2)c(C)c1,6,-13,2,-1,-22
Cc1cccc(NC(=S)NN=C2CC(C)(C)Oc3ccc(O)cc32)c1,·,47*,·,·,·
COc1ccc(/C=N/NC(=O)c2sc(C)nc2C)cc1,1,·,-1,-6,-32
CCOc1ccc(NC=CC(=O)c2ccccc2)c([N+](=O)[O-])c1,·,43*,·,·,·
Cn1nc(-c2ccc(C(=O)Nc3cccc(Cl)c3)cc2)c2ccccc2c1=O,-7,-4,0,101*,-21
O=C1C=CC2=C3c4cc(O)c(O)cc4CC3(O)COC2=C1O (stereo not given),25*,7,3,-18,-20
O=C1c2ccccc2C(Nc2ccc(S(=O)(=O)N3CCCCCC3)cc2)N1c1ccccn1 (stereo not given),-5,3,0,94*,-9
COc1ccccc1NS(=O)(=O)c1ccc(NN=Cc2ccccc2OCC(=O)O)c([N+](=O)[O-])c1,·,42*,·,·,·
COc1ccc(N=C2S/C(=C\c3cc(C)n(C)c3C)C(=O)N2C)cc1,-12,39*,-1,5,-2
Cc1ccc(CN(CC(O)COc2cccc3[nH]cc(C)c23)C(C)(C)C)cc1 (stereo not given),-8,1,0,7,-9
CCn1cc(S(=O)(=O)NCc2ccc3c(c2)OCO3)cn1,2,-8,0,3,-10
CCOC(=O)N1CCC(Nc2cc(C)nc3c(-c4ccccc4OC)c(C)nn23)CC1,3,104*,1,-14,-3
Cc1ccc(C)c(SCC(=O)OCC(=O)Nc2ncc(C(F)(F)F)cc2Cl)c1,3,-14,0,-7,-22
CCN(C(=O)CSc1nc(-c2ccccc2)cn1N)c1c(N)n(Cc2ccccc2)c(=O)[nH]c1=O,-5,-9,0,5,-11
COC(=O)COC(=O)c1ccccc1NC(=O)c1ccccc1,-3,-23,245*,-5,-15
Cc1nc(NC(=O)/C=C/c2ccc(Cl)cc2Cl)sc1C(=O)N(C)C,1,-8,-2,79*,-107
CCN(CC)CCN(C(=O)c1cccc(C)c1)c1nc2ccc(Cl)cc2s1,·,-7,·,·,·
COC(=O)c1ccc(N2C(=O)CC(N(C)CCc3ccc(OC)c(OC)c3)C2=O)cc1 (stereo not given),3,5,451*,0,-10
CCN1/C(=C/c2ccc3cc(C)ccc3[n+]2CC)Sc2ccccc21,-10,43,3,69*,25
O=S(=O)(Nc1ccc(-n2cccc2)cc1)c1ccc(Cl)c(Cl)c1,-1,-1,66*,-19,-34
CO/N=C/c1ccc(Oc2ccc(C)cc2)c([N+](=O)[O-])c1,4,·,7,-2,-33
O=C1[C@@H]2[C@H](C(=O)N1O)[C@H]1C=C[C@@H]2C1,-3,4,34*,-6,4
SMILES,PrPC surface inh,SSB-PriA inh,PfHsp40 yeast,MazEF act,PrP 5UTR inh
O=C1/C(=C/c2cccc(F)c2)Oc2c1ccc1c2CN(Cc2ccccn2)CO1,·,97*,·,·,·
CCCCc1nnc(NC(=O)c2ccccc2OCc2c(C)noc2C)s1,-7,-6,0,0,-13
O=C(COC(=O)c1ccc(Cl)nc1)Nc1cc(S(=O)(=O)N2CCCCC2)ccc1Cl,7,-5,173*,7,-1
COc1ccc(NC(=S)N/N=C2\CC(C)(C)Oc3ccc(O)cc32)cc1,7,·,39*,-4,-3
Cc1cc(C)cc(-n2nnnc2SCC(=O)N2CCOCC2)c1,-2,-6,-1,-1,-2
FC(F)(F)c1nc2ccccc2nc1NN=Cc1ccccc1,·,60*,·,·,·
CC(=O)Nc1ccc(Nc2nc(-c3cc4ccccc4oc3=O)cs2)cc1,7,-12,1,63*,-74
COC(=O)C(=N/Nc1ccccc1C(=O)OC)/C(C)=N/O,-5,·,137*,6,-2
CCCC(=O)NC(c1ccc(C)cc1)c1ccc2cccnc2c1O (stereo not given),·,-7,?,4,30
